SMARCA2 activ – SMARCA2 function activation, primary screen. activation, % at 9.1 µM. MG213 cells, MMTV-luciferase reporter, dexamethasone, overnight. 370,000 tested, 1% active; in the data active = activation above about 7.8%;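 also: 0% = vehicle wells and 100% = reference activator wells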
DAX1 inh-1 – DAX1 (NR0B1) inhibition, primary screen; HEK293T StAR-luciferase reporter, SF-1/DAX-1 repression relief; 370,000 tested, 1.1% active; inhibition, % at 6.8 µM;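 active = inhibition above the mean over all tested compounds plus 3 SD, cut at about 3.6% in these data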;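 also: 0% = DAX-1 cells with DMSO and 100% = cells lacking DAX-1 with DMSO; higher inhibition means more luminescence from relief of DAX-1 repression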
hgDAF12 agonist – hgDAF-12 agonism, primary luciferase screen; HEK293 GAL4-hgDAF12 UAS-luciferase reporter, agonist luminescence; normalized to butyrate control; activation, % at 6.8 µM; 370,000 tested, 1.8% active; AID 687014;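 active = activation above a cutoff set at the mean of all screened compounds plus 3 SD, cut at about 10% in these data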;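 also: 0% = DMSO wells and 100% = sodium butyrate wells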
DAX1 inh-2 – NR0B1 (DAX1) inhibition | HEK293 Gal4-DAX1 luciferase reporter, luminescence | inhibition, % at 6.75 µM | P51843 | 340,000 tested, 0.99% active | AID 504766;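 active = inhibition above the mean over all tested compounds plus 3 SD, cut at about 4.2% in these data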;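 also: 0% = DAX1-transfected cells with DMSO and 100% = empty-vector control cells with DMSO; inhibition shows as a rise in luminescence from relieved DAX1 repression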
Target sequence (P51843 207-470 limits assumed): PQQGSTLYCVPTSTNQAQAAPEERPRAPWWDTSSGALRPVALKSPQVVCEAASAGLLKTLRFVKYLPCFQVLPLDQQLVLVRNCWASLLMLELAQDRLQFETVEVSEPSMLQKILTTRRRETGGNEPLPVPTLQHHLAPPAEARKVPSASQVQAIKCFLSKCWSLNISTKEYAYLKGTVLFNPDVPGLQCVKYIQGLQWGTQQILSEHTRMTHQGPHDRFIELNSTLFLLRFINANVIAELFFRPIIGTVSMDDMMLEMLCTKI
hcDAF12 agonist – activates DAF-12 receptor from parasite H. contortus. HEK293 hcDAF-12 lit1-tk-luc reporter, luminescence; 0% DMSO, 100% Δ7-dafachronic acid. activation, % at 6.8 µM. 370,000 tested, 1.4% active. AID 652067;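 active = activation above the mean of all tested compounds plus 3 SD, cut at about 5.5% in these data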;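 also: 100% = response to 3 µM Δ7-dafachronic acid high control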
ssDAF-12 act – activates DAF-12 receptor from parasite S. stercoralis. 370,000 tested, 1% active. activation, % at 6.8 µM. HEK293 ssDAF-12/GRIP1 lit1-tk-luc reporter, luminescence; % of 3 µM dafachronic acid response. AID 652126;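 active = activation above the mean over all tested compounds plus 3 SD, cut at about 0.9% in these data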;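 also: 0% = DMSO-only wells and 100% = 3 µM delta7-dafachronic acid wells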
DAX1 inh confirm – NR0B1 (human) inhibition, confirmation; AID 652134; 2,400 tested, 87% active; HEK293T StAR-promoter luciferase reporter, SF-1/DAX-1 repression; inhibition, % at 6.8 µM; shares compounds with DAX1 inh-1;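 active = inhibition above the average of every tested compound plus 3 SD, cut at about 3.8% in these data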;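 also: 0% = DAX-1 cells with DMSO and 100% = no DAX-1 control cells with DMSO; active compounds raise luminescence by relieving repression of the StAR reporter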
SF1 mutant ctr – counter-screen for DAX1 inhibitors: nonselective inhibitors with SF-1 AF2 mutant. shares compounds with DAX1 inh-1. HEK293 StAR-luciferase, luminescence. inhibition, % at 6.8 µM. 2,400 tested, 78% active. AID 652136;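 active = inhibition above the mean of all tested compounds plus 3 SD, cut at about 3% in these data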;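 also: 0% = DAX-1 transfected cells with DMSO and 100% = cells without DAX-1 with DMSO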
SMARCA2 act conf – SMARCA2 activation, confirmation screen; MG213 cells, MMTV-luciferase with dexamethasone, luminescence, overnight; MG213 cells expressing E1A, Rb sequestered; DMSO wells 0%, reference activator 100%; shares compounds with SMARCA2 activ; AID 652260; activation, % at 9.1 µM; 3,500 tested, 30% active;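 active = activation above its plate's cutoff, the mean activation of tested wells plus 3 SD, cut at about 7.9% in these data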
VP16 Luc act – counter-screen for SMARCA2 activators: GAL4-VP16 luciferase reporter activation; 3,500 tested, 41% active; shares compounds with SMARCA2 activ; activation, % at 9.1 µM; HEK293 GAL4-VP16 pG5luc reporter, luciferase luminescence; scaled: DMSO wells 0%, SAHA wells 100%;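 active = activation above the solvent-only control well mean plus 3 SD, averaged across control plates, cut at about 5.2% in these data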
LXRb hcDAF ctr – activates human LXR-beta, counter-screen for hcDAF-12 agonists | shares compounds with hcDAF12 agonist | 3,400 tested, under 10 active | activation, % at 6.8 µM | HEK293 Gal4-LXR tk-luc reporter, luminescence, 24 h; normalized: DMSO 0%, positive control 100%;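 active = mean percent activation of the reporter above a cutoff set as the average over tested compounds plus their standard deviation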
Target sequence (P55055 whole entry, looked up, the tested form may be a part): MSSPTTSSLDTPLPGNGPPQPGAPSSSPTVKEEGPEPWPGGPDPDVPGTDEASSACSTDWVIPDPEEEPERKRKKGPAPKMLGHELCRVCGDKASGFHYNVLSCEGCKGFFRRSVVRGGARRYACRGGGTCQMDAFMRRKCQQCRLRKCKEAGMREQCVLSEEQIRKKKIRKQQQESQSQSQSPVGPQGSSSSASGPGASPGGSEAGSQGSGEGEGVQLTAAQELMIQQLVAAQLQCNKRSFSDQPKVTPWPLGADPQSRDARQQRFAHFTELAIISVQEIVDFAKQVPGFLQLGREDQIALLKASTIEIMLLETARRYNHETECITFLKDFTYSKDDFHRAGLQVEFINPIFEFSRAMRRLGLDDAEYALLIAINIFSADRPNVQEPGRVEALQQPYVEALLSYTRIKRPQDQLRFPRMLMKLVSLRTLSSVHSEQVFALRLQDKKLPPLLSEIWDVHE
hcDAF12 conf – confirmation of H. contortus DAF-12 agonists; HEK293 hcDAF-12 lit1-tk-luc reporter, luminescence; % of Δ7-dafachronic acid response; AID 743032; 3,400 tested, 61% active; shares compounds with hcDAF12 agonist; activation, % at 6.8 µM;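 active = mean activation across triplicate tests above the threshold derived from the earlier primary screen, cut at about 5.5% in these data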;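 also: 0% = DMSO only wells and 100% = 3 µM Δ7-dafachronic acid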
hgDAF12 conf – hgDAF-12 agonism, confirmation assay; activation, % at 6.8 µM; shares compounds with hgDAF12 agonist; 3,300 tested, 80% active; HEK293 GAL4-hgDAF12 luciferase reporter, agonist mode; percent of butyrate response;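 active = mean activation over triplicate wells above the hit cutoff derived from the earlier primary screen, cut at about 11% in these data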;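 also: 0% = DMSO low control and 100% = 2 mM sodium butyrate high control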
LXRb DAF12 ctr – LXR-beta agonism as DAF-12 counter-screen. shares compounds with hgDAF12 agonist. HEK293 Gal4-LXR luciferase reporter, 24 h. activation, % at 6.8 µM. 3,300 tested, under 10 active;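 active = mean activation of the triplicate above a set limit carried over from the primary screen, none filed active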
Active calls of the source: *; nt = no result shown. Most compounds without a hit are left out; they make up all but 4.8% or so of the library.

SMILES | SMARCA2 activ | DAX1 inh-1 | hgDAF12 agonist | DAX1 inh-2 | hcDAF12 agonist | ssDAF-12 act | DAX1 inh confirm | SF1 mutant ctr | hgDAF12 conf | LXRb DAF12 ctr | others
CC(=O)Nc1ccc(C(/C=C/c2ccccc2)Cc2ccccc2)cc1 (configuration not stated) | -5.2 | -0.9 | 2.9 | nt | -2.1 | -1.4 | nt | nt | nt | nt
C=CCN1C(C(=O)OC)CN(Cc2cn(Cc3ccc(F)cc3)nn2)CCS1(=O)=O (configuration not stated) | 2.3 | 2.5 | 1.3 | nt | -1.9 | -0.8 | nt | nt | nt | nt
O=C(NC1CCCCC1)c1ccc(-c2ccccc2F)o1 | 5.6 | 8.7* | 19.6* | 1.5 | 10.0* | 2.0* | 18.5* | 6.2* | 19.2* | 1.1 | LXRb hcDAF ctr=0.9;hcDAF12 conf=6.1*
CC(C)c1nnc(NC(=O)c2ccc3c(c2)OCO3)s1 | 7.1 | 4.9* | 15.4* | 3.7 | 9.6* | 0.1 | 11.7* | 1.9 | 7.1 | 0.6 | LXRb hcDAF ctr=1.2;hcDAF12 conf=3.6
COc1ccccc1N1CCN(S(=O)(=O)c2ccccc2)CC1 | 1.7 | -0.1 | 2.5 | 1.5 | 0.1 | -0.9 | nt | nt | nt | nt
CCCCNC(=S)Nc1ccc(-c2nc3ccc(C)cc3s2)cc1 | 4.6 | 7.1* | 20.1* | 1.1 | 10.3* | 0.8 | 13.3* | 9.0* | 20.1* | 0.9 | LXRb hcDAF ctr=1.5;hcDAF12 conf=5.3
Cc1cc(-c2nc3ccccc3[nH]2)ccc1N | 6.8 | 8.0* | 15.3* | 2.4 | 6.4* | 1.2* | 14.3* | 7.2* | 17.1* | 0.7
CCC(=O)Nc1cc(-c2cc3ccccc3oc2=O)ccc1OC | 9.3* | 5.0* | 13.8* | 2.1 | 0.9 | -0.8 | 9.3* | 6.0* | 15.4* | 0.5 | SMARCA2 act conf=10.9*;VP16 Luc act=9.6*
N/C(=N\OC(=O)c1ccc2ccccc2c1)c1ccncc1 | 6.2 | 5.2* | 16.9* | 5.2* | 7.1* | 1.1* | 10.2* | 6.2* | 13.6* | 0.6 | LXRb hcDAF ctr=0.9;hcDAF12 conf=4.4
CCOC(=O)c1ccc(Nc2ncnc3ccccc23)cc1 | -1.4 | 0.5 | -0.7 | -0.9 | -0.6 | -1.2 | nt | nt | nt | nt
CC(C)(C)C(=O)Nc1nc(-c2ccc3c(c2)OCO3)cs1 | 6.1 | 1.4 | 10.4 | 3.6 | 0.8 | -0.5 | nt | nt | nt | nt
Cc1ccc(/C=N/NC(=O)NC2CCCCC2)o1 | -1.5 | 1.4 | 5.0 | 1.5 | -0.2 | -0.7 | nt | nt | nt | nt
C=CCn1c(O)c(N=NC(=S)Nc2ccc(OC)cc2)c2ccccc21 | -1.8 | -0.6 | 0.0 | -0.4 | 2.6 | -1.1 | nt | nt | nt | nt
O=C(C1CCC(CNc2c(N3CCCCC3)c(=O)c2=O)CC1)N1CCN(c2ccccn2)CC1 (configuration not stated) | -0.6 | 0.5 | -0.8 | 1.6 | 2.3 | -0.9 | nt | nt | nt | nt
COC(=O)C1=C(C)N(Cc2ccccc2C(F)(F)F)C(=NCc2ccc(OC)cc2)NC1c1ccc(C(F)(F)F)cc1 (configuration not stated) | -5.4 | -1.4 | 4.0 | nt | -0.9 | -0.1 | nt | nt | nt | nt
O=[N+]([O-])c1ccc(COn2nnc3ccccc32)cc1 | 0.7 | -0.6 | 2.0 | 0.7 | 0.0 | -1.2 | nt | nt | nt | nt
COc1ccc(NC(=O)Nc2nnc(-c3cccs3)s2)cc1 | 1.0 | 1.3 | 4.5 | 0.9 | 2.1 | -0.5 | nt | nt | nt | nt
O=[N+]([O-])c1cnc(Sc2ccncn2)c([N+](=O)[O-])c1 | 0.2 | -0.3 | -0.5 | 2.2 | 1.8 | -0.2 | nt | nt | nt | nt
CCc1ccc(NC(=O)c2ccc3nc(N)sc3c2)cc1 | 4.6 | 1.1 | 5.5 | 1.0 | 0.3 | -0.6 | nt | nt | nt | nt
ON=C(CCc1ccccc1)c1ccccc1 | 7.8 | 5.1* | 14.8* | nt | 7.0* | -0.1 | 11.9* | 6.7* | 15.8* | 0.6 | LXRb hcDAF ctr=1.0;hcDAF12 conf=5.8*
COc1cccc(N=c2oc3ccc(OC)cc3cc2-c2nc3ccccc3[nH]2)c1 | 8.3* | 4.7* | 16.1* | 2.3 | 15.4* | 3.6* | -1.1 | -2.0 | 6.7 | 0.4 | SMARCA2 act conf=3.6;VP16 Luc act=12.1*;LXRb hcDAF ctr=0.1;hcDAF12 conf=6.3*
O=C(Nc1cnc2ccccc2c1)c1ccncc1 | 7.5 | 5.5* | 13.8* | 1.1 | 4.6 | -0.5 | 10.6* | 7.5* | 14.1* | 0.7
c1ccc(-c2cn3ccccc3n2)cc1 | 7.9* | 5.0* | 14.5* | 1.8 | 8.9* | 0.4 | 12.2* | 8.7* | 15.3* | 0.7 | LXRb hcDAF ctr=1.3;hcDAF12 conf=7.4*
COc1ccc(Cl)cc1NC(=O)COC(=O)CCc1cc(OC)c(OC)c(OC)c1 | -3.0 | 0.2 | -2.9 | 0.2 | -1.8 | -1.6 | nt | nt | nt | nt
O=C1CCC[C@H]2CC3(CC[C@]24CCCN14)OCCO3 | nt | nt | -1.7 | nt | -0.1 | -1.6 | nt | nt | nt | nt
CCCc1ccc(OC(=O)c2ccc(O)cc2Cl)cc1 | 1.8 | 5.3* | 16.4* | 2.1 | 8.4* | 0.6 | 13.9* | 6.0* | 2.3 | 0.6 | LXRb hcDAF ctr=1.6;hcDAF12 conf=8.1*
COc1cc2c(c(OC)c1OC)C1(CCCCC1)CC2NCC=C(C)C (configuration not stated) | -1.4 | 0.7 | 0.9 | nt | 0.6 | -0.6 | nt | nt | nt | nt
COc1ccc2nc(NC(=O)c3ccoc3C)sc2c1 | -0.8 | 5.5* | 14.8* | -0.4 | 9.9* | 0.8 | 14.2* | 4.4* | 19.1* | 1.3 | LXRb hcDAF ctr=1.4;hcDAF12 conf=5.9*
O=C(Nc1nc2ccccc2[nH]1)c1cc2ccccc2o1 | 5.2 | 8.0* | 21.4* | 0.0 | 13.6* | 0.8 | 9.4* | 7.6* | 19.4* | 1.0 | LXRb hcDAF ctr=1.4;hcDAF12 conf=9.1*
O=C(Nc1ccc2c(c1)OCO2)c1ccc(Cl)cc1Cl | 3.0 | 15.9* | 18.4* | -0.1 | 10.8* | -0.2 | 14.5* | 5.0* | 17.4* | 1.1 | LXRb hcDAF ctr=1.6;hcDAF12 conf=6.6*

Bioassay records (PubChem)
